Among the data in publication PMC7862700, “An all-to-all approach to the identification of sequence-specific readers for epigenetic DNA modifications on cytosine” are binding signal values, retold here.

What all share (test): DAPPL (digital affinity profiling via proximity ligation, sequencing); 10 mM Tris-HCl pH 7.5, 50 mM NaCl, 1 mM DTT, 4% glycerol, room temperature, 30 min; GST-TFs on glutathione beads, 16-mer random dsDNA library, 0.1% formaldehyde crosslink after washing; high values mean tight binding
The target in one assay is T1, FLI1 (Homo sapiens, UniProt Q01543 1-452).
T1 sequence: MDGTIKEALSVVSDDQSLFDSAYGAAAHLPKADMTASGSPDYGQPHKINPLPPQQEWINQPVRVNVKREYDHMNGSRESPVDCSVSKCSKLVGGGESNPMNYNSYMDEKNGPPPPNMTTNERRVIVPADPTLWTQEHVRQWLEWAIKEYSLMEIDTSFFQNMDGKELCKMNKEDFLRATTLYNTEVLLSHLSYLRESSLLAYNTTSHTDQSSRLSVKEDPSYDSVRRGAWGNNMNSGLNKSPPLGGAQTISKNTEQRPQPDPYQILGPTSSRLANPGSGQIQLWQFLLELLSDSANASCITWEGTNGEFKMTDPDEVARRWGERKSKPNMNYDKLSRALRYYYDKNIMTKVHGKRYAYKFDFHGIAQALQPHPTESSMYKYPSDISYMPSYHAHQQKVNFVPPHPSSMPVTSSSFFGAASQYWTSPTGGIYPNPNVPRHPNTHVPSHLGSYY
As to conditions: protein: recombinant; tags: N-terminal GST; dsDNA, one strand shown. The gist of the method:
(§1)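 Each value of binding signal is a hexamer's read frequency for a factor divided by the same hexamer's frequency in the tag-only sample. Barcoded, bead-captured GST fusions of human transcription factors made in yeast were pooled with that sample and incubated with 200 nmole of a random double-stranded 16-mer DNA library in Tris/NaCl/DTT/glycerol buffer at room temperature for 30 min. Washing, 0.1% formaldehyde crosslinking, proximity ligation, PCR and Illumina NextSeq500 sequencing followed.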

The next assay addresses T2, ELK1 (Homo sapiens, UniProt P19419 1-428).
T2 sequence: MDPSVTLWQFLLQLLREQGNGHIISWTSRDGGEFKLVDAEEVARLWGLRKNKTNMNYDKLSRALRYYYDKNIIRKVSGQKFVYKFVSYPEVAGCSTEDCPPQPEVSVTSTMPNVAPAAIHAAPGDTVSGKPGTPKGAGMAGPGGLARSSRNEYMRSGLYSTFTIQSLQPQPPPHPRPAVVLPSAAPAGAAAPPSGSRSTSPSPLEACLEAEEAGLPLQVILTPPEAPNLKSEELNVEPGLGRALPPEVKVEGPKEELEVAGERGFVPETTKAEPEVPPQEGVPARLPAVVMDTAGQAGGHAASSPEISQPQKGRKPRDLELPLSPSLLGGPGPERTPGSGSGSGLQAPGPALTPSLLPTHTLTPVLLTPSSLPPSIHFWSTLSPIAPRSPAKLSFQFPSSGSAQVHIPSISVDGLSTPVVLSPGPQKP
As to conditions: protein: recombinant; tags: N-terminal GST; dsDNA, one strand shown. The gist of the method:
as §1

For a further assay, the target named is T3, GABPA (Homo sapiens, UniProt Q06546 1-454).
T3 sequence: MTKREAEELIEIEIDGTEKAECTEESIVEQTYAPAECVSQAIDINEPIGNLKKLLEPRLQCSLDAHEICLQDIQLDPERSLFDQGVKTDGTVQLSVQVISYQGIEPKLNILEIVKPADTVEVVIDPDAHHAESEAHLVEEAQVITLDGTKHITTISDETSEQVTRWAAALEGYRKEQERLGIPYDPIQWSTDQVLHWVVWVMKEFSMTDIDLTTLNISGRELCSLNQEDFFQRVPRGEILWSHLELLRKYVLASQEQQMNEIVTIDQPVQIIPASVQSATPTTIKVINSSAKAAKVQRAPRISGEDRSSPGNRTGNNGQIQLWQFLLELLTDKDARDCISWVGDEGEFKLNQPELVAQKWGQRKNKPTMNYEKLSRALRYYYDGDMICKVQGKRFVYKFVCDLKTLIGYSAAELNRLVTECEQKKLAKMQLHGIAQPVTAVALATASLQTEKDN
Particulars: protein: recombinant; tags: N-terminal GST; dsDNA, one strand shown. The procedure, abridged:
as §1

The next assay addresses T4, ERG (Homo sapiens, UniProt P11308 1-479).
T4 sequence: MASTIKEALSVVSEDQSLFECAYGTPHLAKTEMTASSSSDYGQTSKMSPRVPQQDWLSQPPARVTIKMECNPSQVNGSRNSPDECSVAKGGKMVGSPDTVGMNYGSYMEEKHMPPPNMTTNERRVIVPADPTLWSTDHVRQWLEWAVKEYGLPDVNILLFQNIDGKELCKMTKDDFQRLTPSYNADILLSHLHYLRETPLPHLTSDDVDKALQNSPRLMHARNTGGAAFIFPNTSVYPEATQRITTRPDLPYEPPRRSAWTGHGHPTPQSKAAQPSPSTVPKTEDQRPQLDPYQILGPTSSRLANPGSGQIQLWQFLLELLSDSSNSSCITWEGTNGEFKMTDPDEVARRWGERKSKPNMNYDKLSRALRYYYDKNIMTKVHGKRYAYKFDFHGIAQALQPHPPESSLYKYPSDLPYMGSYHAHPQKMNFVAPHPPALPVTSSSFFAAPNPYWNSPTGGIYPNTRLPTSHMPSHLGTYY
As to conditions: protein: recombinant; tags: N-terminal GST; dsDNA, one strand shown. The gist of the method: as §1

The next assay deals with ELF1 (Homo sapiens, UniProt P32519 1-619). As to conditions: protein: recombinant; tags: N-terminal GST; dsDNA, one strand shown. The procedure, abridged:
as §1

Another assay has as its target T5, EHF (Homo sapiens, UniProt Q9NZC4 1-300).
T5 sequence: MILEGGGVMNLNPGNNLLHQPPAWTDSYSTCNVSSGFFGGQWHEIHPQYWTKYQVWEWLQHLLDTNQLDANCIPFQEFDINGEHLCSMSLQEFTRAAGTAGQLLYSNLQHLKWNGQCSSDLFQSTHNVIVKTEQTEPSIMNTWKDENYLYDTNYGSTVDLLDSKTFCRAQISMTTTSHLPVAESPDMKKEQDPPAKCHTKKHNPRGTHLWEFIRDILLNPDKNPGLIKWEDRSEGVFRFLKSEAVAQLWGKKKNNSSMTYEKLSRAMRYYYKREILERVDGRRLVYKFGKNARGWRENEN
As to conditions: protein: recombinant; tags: N-terminal GST; dsDNA, one strand shown. The procedure, abridged: as §1

In the next assay the target is SPI1 (Homo sapiens, UniProt P17947 1-270). As to conditions: protein: recombinant; tags: N-terminal GST; dsDNA, one strand shown. The procedure, abridged:
as §1

Another assay has as its target SPIB (Homo sapiens, UniProt Q01892 1-262). As to conditions: protein: recombinant; tags: N-terminal GST; dsDNA, one strand shown. The gist of the method: as §1
For another assay, the target named is T6, ELK3 (Homo sapiens, UniProt P41970 1-407).
T6 sequence: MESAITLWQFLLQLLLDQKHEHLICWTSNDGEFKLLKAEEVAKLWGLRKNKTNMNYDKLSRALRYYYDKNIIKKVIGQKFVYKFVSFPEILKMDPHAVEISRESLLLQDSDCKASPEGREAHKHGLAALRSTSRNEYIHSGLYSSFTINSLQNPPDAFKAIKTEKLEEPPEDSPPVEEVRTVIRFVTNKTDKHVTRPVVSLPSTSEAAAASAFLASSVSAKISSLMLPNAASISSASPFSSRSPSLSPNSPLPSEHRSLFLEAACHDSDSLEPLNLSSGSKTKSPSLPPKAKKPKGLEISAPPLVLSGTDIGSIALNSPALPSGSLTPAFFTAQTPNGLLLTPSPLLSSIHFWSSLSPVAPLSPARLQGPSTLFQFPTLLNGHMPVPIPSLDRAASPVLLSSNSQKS
Particulars: protein: recombinant; tags: N-terminal GST; dsDNA, one strand shown. The gist of the method:
as §1

The target in the next assay is T7, FEV (Homo sapiens, UniProt Q99581 1-238).
T7 sequence: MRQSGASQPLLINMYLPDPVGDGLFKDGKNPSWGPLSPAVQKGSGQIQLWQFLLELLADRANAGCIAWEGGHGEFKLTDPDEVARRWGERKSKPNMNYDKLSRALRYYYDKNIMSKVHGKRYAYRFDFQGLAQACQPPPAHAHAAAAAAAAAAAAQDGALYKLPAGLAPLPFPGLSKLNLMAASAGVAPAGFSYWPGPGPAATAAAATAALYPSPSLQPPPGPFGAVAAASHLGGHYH
Particulars: protein: recombinant; tags: N-terminal GST; dsDNA, one strand shown. The procedure, abridged:
as §1

For another assay, the target named is ETV5 (Homo sapiens, UniProt P41161 1-510). As to conditions: protein: recombinant; tags: N-terminal GST; dsDNA, one strand shown. The gist of the method:
as §1

The next assay concerns the target HSF1 (Homo sapiens, UniProt Q00613 1-529). As to conditions: protein: recombinant; tags: N-terminal GST; chain copies: 3; dsDNA, one strand shown. The gist of the method: as §1
The target of the next assay is ELF4 (Homo sapiens, UniProt Q99607 1-663). Particulars: protein: recombinant; tags: N-terminal GST; dsDNA, one strand shown. The procedure, abridged:
as §1

Another assay has as its target T8, ELK4 (Homo sapiens, UniProt P28324-2 1-405).
T8 sequence: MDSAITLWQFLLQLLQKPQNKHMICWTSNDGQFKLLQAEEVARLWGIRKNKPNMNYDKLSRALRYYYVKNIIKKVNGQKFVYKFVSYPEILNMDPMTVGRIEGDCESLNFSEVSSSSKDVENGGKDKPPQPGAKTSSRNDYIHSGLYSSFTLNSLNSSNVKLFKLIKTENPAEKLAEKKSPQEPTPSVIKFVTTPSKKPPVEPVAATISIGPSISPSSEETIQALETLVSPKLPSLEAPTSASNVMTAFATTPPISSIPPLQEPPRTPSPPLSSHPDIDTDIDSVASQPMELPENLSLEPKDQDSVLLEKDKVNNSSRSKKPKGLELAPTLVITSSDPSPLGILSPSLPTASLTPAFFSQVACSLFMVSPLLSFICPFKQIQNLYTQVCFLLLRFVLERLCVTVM
As to conditions: protein: recombinant; tags: N-terminal GST; dsDNA, one strand shown. The procedure, abridged:
as §1

For another assay, the target named is T9, ETV2 (Homo sapiens, UniProt O00321 1-342).
T9 sequence: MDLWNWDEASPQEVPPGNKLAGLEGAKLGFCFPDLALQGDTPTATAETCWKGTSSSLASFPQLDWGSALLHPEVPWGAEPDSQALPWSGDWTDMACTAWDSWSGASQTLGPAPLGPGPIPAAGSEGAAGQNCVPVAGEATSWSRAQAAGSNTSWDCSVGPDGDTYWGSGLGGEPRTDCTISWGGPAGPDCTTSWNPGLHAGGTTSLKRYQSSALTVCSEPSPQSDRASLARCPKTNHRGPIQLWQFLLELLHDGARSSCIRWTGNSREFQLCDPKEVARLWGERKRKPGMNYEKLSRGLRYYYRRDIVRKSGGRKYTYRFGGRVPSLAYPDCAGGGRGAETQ
Particulars: protein: recombinant; tags: N-terminal GST; dsDNA, one strand shown. The procedure, abridged: as §1

A further assay addresses T10, ELF3 (Homo sapiens, UniProt P78545 1-371).
T10 sequence: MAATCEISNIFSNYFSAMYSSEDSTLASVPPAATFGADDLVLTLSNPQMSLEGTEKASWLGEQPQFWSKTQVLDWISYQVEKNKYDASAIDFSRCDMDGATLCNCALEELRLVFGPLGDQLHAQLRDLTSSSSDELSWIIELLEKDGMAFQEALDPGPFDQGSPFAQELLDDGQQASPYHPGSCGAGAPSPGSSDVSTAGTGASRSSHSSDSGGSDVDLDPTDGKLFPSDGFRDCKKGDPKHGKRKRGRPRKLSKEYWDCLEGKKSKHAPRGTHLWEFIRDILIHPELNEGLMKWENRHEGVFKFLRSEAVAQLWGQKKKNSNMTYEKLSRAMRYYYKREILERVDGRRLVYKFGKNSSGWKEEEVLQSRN
Particulars: protein: recombinant; tags: N-terminal GST; dsDNA, one strand shown. The gist of the method:
as §1

The next assay addresses CRX (Homo sapiens, UniProt O43186 1-299). As to conditions: protein: recombinant; tags: N-terminal GST; dsDNA, one strand shown. The procedure, abridged: as §1
For the next assay, the target named is ETV1 (Homo sapiens, UniProt P50549 1-477). As to conditions: protein: recombinant; tags: N-terminal GST; dsDNA, one strand shown. The gist of the method: as §1
ETV1, sequence (P50549 whole entry): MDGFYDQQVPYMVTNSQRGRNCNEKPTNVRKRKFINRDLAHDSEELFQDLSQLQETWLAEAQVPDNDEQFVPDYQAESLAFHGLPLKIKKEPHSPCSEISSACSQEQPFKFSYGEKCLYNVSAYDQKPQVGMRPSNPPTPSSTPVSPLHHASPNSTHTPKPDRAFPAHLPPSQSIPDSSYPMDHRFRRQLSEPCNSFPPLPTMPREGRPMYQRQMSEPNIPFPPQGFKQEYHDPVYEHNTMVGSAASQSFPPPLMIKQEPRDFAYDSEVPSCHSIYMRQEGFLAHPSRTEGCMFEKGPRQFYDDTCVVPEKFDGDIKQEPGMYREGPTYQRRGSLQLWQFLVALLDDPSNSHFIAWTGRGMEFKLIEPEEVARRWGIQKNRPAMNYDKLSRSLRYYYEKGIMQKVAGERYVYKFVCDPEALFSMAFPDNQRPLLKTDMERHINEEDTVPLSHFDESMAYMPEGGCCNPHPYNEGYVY

CRX, sequence (O43186 whole entry): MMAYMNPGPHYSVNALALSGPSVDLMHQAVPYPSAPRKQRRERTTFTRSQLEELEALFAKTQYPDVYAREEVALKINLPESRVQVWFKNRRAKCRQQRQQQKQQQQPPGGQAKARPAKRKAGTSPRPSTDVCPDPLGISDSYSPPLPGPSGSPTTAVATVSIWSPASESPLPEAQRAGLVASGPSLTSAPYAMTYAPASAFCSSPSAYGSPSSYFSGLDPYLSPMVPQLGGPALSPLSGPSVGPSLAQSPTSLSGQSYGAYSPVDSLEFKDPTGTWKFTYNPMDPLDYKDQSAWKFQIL
ELF4, sequence (Q99607 whole entry): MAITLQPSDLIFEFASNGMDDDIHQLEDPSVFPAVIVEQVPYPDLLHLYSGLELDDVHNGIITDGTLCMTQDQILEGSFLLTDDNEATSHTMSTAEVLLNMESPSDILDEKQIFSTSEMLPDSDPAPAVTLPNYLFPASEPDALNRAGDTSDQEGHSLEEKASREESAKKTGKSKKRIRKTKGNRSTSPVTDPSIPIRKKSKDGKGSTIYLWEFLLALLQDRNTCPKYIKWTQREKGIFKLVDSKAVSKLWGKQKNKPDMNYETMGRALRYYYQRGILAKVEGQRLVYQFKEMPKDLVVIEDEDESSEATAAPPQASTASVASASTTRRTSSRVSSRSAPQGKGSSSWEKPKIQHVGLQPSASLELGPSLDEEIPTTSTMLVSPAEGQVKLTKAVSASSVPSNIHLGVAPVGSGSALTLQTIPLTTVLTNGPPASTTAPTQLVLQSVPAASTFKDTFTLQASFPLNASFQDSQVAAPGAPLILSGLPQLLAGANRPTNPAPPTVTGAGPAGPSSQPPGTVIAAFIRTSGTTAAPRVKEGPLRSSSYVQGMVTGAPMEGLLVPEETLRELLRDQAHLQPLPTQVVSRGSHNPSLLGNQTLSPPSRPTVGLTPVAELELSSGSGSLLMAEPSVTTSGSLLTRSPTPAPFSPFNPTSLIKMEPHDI
SPIB, sequence (Q01892 whole entry): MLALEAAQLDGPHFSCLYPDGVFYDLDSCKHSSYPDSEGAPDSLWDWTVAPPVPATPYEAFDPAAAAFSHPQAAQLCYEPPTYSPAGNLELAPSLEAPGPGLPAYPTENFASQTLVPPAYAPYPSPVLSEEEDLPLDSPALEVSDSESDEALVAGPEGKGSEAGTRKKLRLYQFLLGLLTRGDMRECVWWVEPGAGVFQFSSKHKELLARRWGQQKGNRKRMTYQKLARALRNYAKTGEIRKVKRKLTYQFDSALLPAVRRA
ETV5, sequence (P41161 whole entry): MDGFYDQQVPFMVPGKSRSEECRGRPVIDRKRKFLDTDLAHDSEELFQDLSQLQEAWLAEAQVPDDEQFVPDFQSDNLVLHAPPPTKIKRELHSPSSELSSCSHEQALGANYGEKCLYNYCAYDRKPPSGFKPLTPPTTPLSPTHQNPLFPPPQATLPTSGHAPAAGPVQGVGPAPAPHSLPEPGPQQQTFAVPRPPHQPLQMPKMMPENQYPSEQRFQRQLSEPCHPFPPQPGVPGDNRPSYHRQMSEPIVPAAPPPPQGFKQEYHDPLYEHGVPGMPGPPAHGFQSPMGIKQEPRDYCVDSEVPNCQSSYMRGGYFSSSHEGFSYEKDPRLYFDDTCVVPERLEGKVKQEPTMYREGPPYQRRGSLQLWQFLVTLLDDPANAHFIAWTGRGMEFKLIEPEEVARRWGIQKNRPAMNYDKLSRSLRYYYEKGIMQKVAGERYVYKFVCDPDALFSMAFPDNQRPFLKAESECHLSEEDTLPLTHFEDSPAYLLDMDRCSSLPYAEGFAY
HSF1, sequence (Q00613 whole entry): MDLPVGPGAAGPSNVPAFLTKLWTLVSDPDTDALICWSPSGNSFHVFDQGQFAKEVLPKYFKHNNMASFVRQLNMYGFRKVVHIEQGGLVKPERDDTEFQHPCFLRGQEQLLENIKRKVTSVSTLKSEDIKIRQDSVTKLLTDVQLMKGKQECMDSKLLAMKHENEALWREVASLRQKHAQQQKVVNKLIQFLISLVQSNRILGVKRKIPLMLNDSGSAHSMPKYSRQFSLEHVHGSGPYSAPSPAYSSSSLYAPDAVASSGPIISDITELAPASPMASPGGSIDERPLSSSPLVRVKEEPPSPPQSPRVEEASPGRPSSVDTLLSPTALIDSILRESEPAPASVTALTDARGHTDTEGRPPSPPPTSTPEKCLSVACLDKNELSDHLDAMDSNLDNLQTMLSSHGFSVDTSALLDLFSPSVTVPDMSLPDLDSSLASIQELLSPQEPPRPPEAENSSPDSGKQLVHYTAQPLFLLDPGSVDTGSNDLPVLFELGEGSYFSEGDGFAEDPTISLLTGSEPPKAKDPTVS
ELF1, sequence (P32519 whole entry): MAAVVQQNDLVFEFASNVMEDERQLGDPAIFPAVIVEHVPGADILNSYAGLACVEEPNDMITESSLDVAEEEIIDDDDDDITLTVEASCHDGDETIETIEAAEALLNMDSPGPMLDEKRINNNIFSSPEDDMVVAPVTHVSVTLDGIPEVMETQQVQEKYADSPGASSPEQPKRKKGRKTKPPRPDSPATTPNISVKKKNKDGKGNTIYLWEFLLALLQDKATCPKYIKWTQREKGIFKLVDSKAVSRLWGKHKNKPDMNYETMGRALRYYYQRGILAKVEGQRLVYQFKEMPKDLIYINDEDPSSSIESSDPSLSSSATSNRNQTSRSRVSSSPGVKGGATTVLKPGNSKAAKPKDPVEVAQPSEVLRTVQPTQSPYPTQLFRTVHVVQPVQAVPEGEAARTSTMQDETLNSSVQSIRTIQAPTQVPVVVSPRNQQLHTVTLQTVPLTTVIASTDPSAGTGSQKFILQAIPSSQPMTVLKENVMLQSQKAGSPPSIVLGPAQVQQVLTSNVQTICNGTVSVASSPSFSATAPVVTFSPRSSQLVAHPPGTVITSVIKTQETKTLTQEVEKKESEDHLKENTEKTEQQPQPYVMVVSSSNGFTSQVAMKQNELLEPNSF

With GTAATC, the binding signal with FLI1 is 1.16 fold enrichment (6-mer frequency, TF over GST control); with ELK1, 1.14 fold enrichment (6-mer frequency, TF over GST control); with GABPA, 1.32 fold enrichment (6-mer frequency, TF over GST control); in the assay with ERG it was 1.08 fold enrichment (6-mer frequency, TF over GST control); with ELF1 it was 1.16 fold enrichment (6-mer frequency, TF over GST control); with EHF, 1.19 fold enrichment (6-mer frequency, TF over GST control). Besides, the binding signal in the assay with SPI1 was 1.13 fold enrichment (6-mer frequency, TF over GST control); with SPIB, 1.09 fold enrichment (6-mer frequency, TF over GST control); with ELK3, 1.11 fold enrichment (6-mer frequency, TF over GST control); in the assay with FEV, 1.1 fold enrichment (6-mer frequency, TF over GST control); in the assay with ETV5, 1.22 fold enrichment (6-mer frequency, TF over GST control); in the assay with HSF1 it was 1.92 fold enrichment (6-mer frequency, TF over GST control). In addition, the binding signal is 1.14 fold enrichment (6-mer frequency, TF over GST control) with ELF4; 1.16 fold enrichment (6-mer frequency, TF over GST control) in the assay with ELK4; 1.11 fold enrichment (6-mer frequency, TF over GST control) in the assay with ETV2; 1.21 fold enrichment (6-mer frequency, TF over GST control) with ELF3; 3.14 fold enrichment (6-mer frequency, TF over GST control) with CRX; 1.02 fold enrichment (6-mer frequency, TF over GST control) in the assay with ETV1.
